What all share (experiment): NCI-60 one-dose screen, 48 h (100 = growth as untreated, 0 = no growth, -100 = all killed)
What all share (conditions): 10 µM

Assay [1] has as its system NCI-H23 lung.
The subject of assay [2] is NCI-H226 lung.
Assay [3] relates to NCI-H322M lung.
The subject of assay [4] is HOP-62 NSCLC.
In assay [5] the test system is NCI-H460 lung.
In assay [6] the test system is NCI-H522 lung.
The test system of assay [7] is A549/ATCC NSCLC.
In assay [8] the test system is 786-0 renal.
Assay [9] concerns COLO 205 colon.
The subject of assay [10] is DU-145 prostate.
Assay [11] concerns K-562 leukemia.
The subject of assay [12] is MALME-3M melanoma.
In assay [13] the test system is MDA-MB-231 breast.
Assay [14] deals with RXF 393 renal.
The test system of assay [15] is SF-268 CNS.
Assay [16] concerns SF-295 CNS.
The test system of assay [17] is SF-539 CNS.
The subject of assay [18] is UACC-257 melanoma.
Assay [19] deals with M14 melanoma.
In assay [20] the test system is HCT-15 colon.

About 83,000 compounds went through this panel and 20% of them were active in at least one assay; those are over-represented in the sample as a whole.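 48-hour exposure, single concentration, 96-well plates; percent growth endpoint where 0 means no net growth. Active: below 10.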 Unmarked numbers belong to inactive results. Activity calls are given as the source filed them.

For `Cc1ccc(C(=O)N2C/C(=C/c3ccccc3)C(=O)/C(=C/c3ccccc3)C2)cc1`, the growth in [1] is 78.6%; in assay [2], 71.2%; in assay [3], 80.5%; in [4] it was 76.9%; in assay [5] it was 90%; in [6], 69%. For the same compound, the growth was 84% in [7]; 53.6% in assay [8]; 76.7% in assay [9]; 58.3% in [10]; 5.67% (active) in [11]; 60.3% in assay [12]. Also, the growth was 53.4% in [13]; 31.3% in assay [14]; 66.4% in [15]; 56.1% in assay [16]; 87.2% in assay [17]; 80.1% in [18]. Further, the growth is 18.2% in assay [19] and 24.5% in assay [20].
As to `CCOCC(=O)C(C#N)c1ccc(Cl)c(Cl)c1` (stereo not given), the growth in [1] is 106%; in assay [2] it was 88.8%; in [3] it was 102%; in assay [4] it was 90.9%; in assay [5] it was 107%; in [6], 94.4%. Besides, the growth in [7] was 101%; in assay [8], 101%; in [9], 115%; in assay [10], 113%; in assay [11], 94.6%; in assay [12], 106%. The growth in assay [13] was 105%; in [14], 94.8%; in assay [15] it was 106%; in [16], 89.3%; in assay [17], 94.8%; in [18], 92%. The growth in assay [19] is 113%; in assay [20] it was 89.9%.
For the compound `COc1ccc(Nc2ncnc3c2c(SC)nn3-c2ccccc2)cc1`, the growth in assay [1] is 89.8%; in [2], 85.5%; in [3], 82.4%; in assay [4] it was 96.7%; in assay [5], 99.4%; in [6], 61.3%. Moreover, the growth in assay [7] was 86%; in [8] it was 93.9%; in assay [9] it was 111%; in assay [10], 101%; in [11] it was 94%; in assay [12] it was 93%. Moreover, the growth in assay [13] is 93.4%; in assay [14], 81.3%; in assay [15], 95.1%; in assay [16], 88.7%; in assay [17], 99.3%; in assay [18] it was 106%. Also, the growth in [19] was 94.4%; in assay [20], 89.2%.
Turning to `C#Cc1ccc(-n2c(/C=C/c3ccc(O)cc3)nc3ncccc3c2=O)cc1`, the growth in assay [1] is 82.8%; in [2] it was 58.7%; in [3], 86.4%; in assay [4] it was 59.4%; in assay [5], 92%; in [6], 0.111% (active). The growth in [7] is 53.5%; in assay [8], 62.6%; in assay [9] it was 110%; in assay [10], 81.8%; in assay [11], 25%; in assay [12], 39.1%. For the same compound, the growth in assay [13] was 85.2%; in assay [14] it was -7.96% (active); in [15] it was 53.8%; in assay [16], 31.8%; in assay [17], 31.7%; in assay [18], 36.5%. The results for the growth in [19] and in assay [20] were 43.1% and 53.6%, respectively.
In the case of `Cc1ccc(NC(=O)Nc2nc3ccccc3s2)cc1NC(=O)Nc1nc2ccccc2s1`, the growth in [1] was 89.5%; in [2] it was 90%; in assay [3], 97.6%; in assay [4], 88.3%; in assay [5], 88.5%; in assay [6], -33.8% (active). In addition, the growth in assay [7] was 42.5%; in [8], 97.1%; in [9], 80.6%; in [10] it was 107%; in assay [11], 83.8%; in [12] it was 90.6%. The growth in assay [13] is 82.4%; in assay [14], 94.7%; in [15], 91.5%; in [16], 101%; in [17] it was 74.6%; in assay [18], 10.5%. Besides, the growth in assay [19] was 90.3%; in assay [20] it was 72.9%.
With `COc1ccc(-c2nn(-c3cccc(NC(=O)c4ccc5c(c4)OCCO5)c3)cc2-c2ccncc2)cc1Cl`, the growth was 45.9% in assay [1]; 47.6% in assay [2]; 54.4% in assay [3]; 30.9% in assay [4]; 9.42% (active) in assay [5]; -32.2% (active) in assay [6]. Also, the growth in [7] was 18.7%; in [8], 14.7%; in [9] it was -6.14% (active); in assay [10], 39.8%; in assay [11], 18.4%; in assay [12] it was 4.38% (active). For the same compound, the growth in [13] is 27.2%; in assay [14], 0.93% (active); in assay [15], 34.8%; in assay [16], -26% (active); in assay [17] it was -20.7% (active); in [18], 34.9%. For the same compound, the values for the growth in assay [19] and in [20] were 13.5% and 32.8%, respectively.
With `C#Cc1ccc(-n2c(/C=C/c3ccc(O)c(OC)c3)nc3ncccc3c2=O)cc1`, the growth in assay [1] is 102%; in [2], 93.9%; in assay [3] it was 98.2%; in [4], 95.3%; in [5], 103%; in [6], 79%. In addition, the growth in [7] is 90.3%; in assay [8], 105%; in assay [9], 109%; in assay [10], 111%; in [11], 80%; in assay [12], 95%. The growth in assay [13] is 98.5%; in assay [14], 100%; in assay [15], 95%; in assay [16] it was 104%; in assay [17], 97.2%; in [18], 87.8%. Besides, the growth is 101% in assay [19] and 90.5% in assay [20].

For the origin of these results see PubChem BioAssay (NCI).
